About 560 (0.17%) of roughly 330,000 compounds were called active.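 How the source made its calls: active means activation at or above 40% of the spot to cytoplasm intensity ratio, with at least 20 cells analyzed; inconclusive means wells under 20 cells, flagged as cytotoxic or low count; inactive means the rest.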 For the sample, actives were picked, then their nearest neighbours and some compounds at random.
Experiments:
[1] = NTR1-driven beta-arrestin-GFP spot formation – imaging, U2OS cells, high content, primary screen (AID 493036); conditions: agonist mode, measured here: cell count, cytotoxicity flag, at 20 µM;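 on activation: 0% = DMSO without peptide and 100% = 100 nM NTR1 peptide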
[2] = biological target: Neurotensin receptor type 1 (Homo sapiens) (UniProt P30989); assay: as above; conditions: agonist mode, at 20 µM, stronger effect = higher value
Chain of Neurotensin receptor type 1 (Homo sapiens) (P30989 whole entry, looked up): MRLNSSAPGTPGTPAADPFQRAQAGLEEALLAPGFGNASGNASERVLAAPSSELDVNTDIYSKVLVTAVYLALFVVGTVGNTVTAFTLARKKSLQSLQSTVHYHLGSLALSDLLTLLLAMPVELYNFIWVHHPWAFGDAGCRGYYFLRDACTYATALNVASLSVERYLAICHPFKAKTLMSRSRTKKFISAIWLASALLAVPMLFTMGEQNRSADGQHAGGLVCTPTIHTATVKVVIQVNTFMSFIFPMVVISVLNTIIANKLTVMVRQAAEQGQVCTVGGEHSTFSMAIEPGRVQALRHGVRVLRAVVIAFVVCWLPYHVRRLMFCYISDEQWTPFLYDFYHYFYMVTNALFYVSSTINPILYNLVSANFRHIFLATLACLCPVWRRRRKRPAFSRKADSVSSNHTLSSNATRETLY

SMILES | cell count [1] [cells] | activation [2]
O=C(Cn1ncc(N2CCCC2)c(Br)c1=O)c1ccc(Cl)cc1 | 53 | 2.8% (inactive)
COC(c1ccccc1)c1nnc(CCC(=O)N2CCN(CCOc3ccccc3)CC2)o1 (configuration not stated) | 37 | 0.7% (inactive)
CCOc1ccc2sc(NS(=O)(=O)c3ccc(N)cc3)nc2c1 | 62 | 2.8% (inactive)
CCCC(=O)Nc1ncnc2c1ncn2[C@@H]1O[C@@H]2OP(=O)(O)OC[C@H]2[C@H]1OC(=O)CCC | 60 | 1.1% (inactive)
COc1ccc(C)cc1-n1nnnc1SCC(=O)c1cc(C)n(Cc2ccco2)c1C | 88 | 2.5% (inactive)
CC1CCN(S(=O)(=O)c2ccc3c(ccn3CC(=O)O)c2)CC1 | 71 | 0.7% (inactive)
CCOC(=O)CN1CC23C=CC(O2)C(C(=O)Nc2ccc(F)cc2)C3C1=O (configuration not stated) | 46 | -1.6% (inactive)
O=C(Nc1cc(Cl)ccc1N1CCOCC1)c1ccc(N2CCCC2=O)cc1 | 53 | -1.6% (inactive)
Oc1ccccc1C1=NN(c2ccccc2)C(c2ccccc2)C1 (configuration not stated) | 102 | 48.9% (active)
COc1ccc(C2=NN(c3ccccc3)C(c3cccs3)C2)cc1 (configuration not stated) | 44 | 1.2% (inactive)
Cc1ccc(S(=O)(=O)NNC(=O)/C=C/c2cccc(F)c2)cc1 | 75 | 0% (inactive)
C#CCCOC(=O)N1C2=NC(C(=O)OC)=C(C(=O)OC)[C@@H]3N(C)c4ccc(OC)cc4[C@]23C[C@H]1C(=O)OC | 67 | 1.9% (inactive)
CCC/C(C)=N\Nc1nc2c(c(=O)n(C)c(=O)n2C)n1C | 58 | 0.3% (inactive)
CC(Sc1nn(-c2ccc(Cl)cc2)c(=S)s1)C(=O)NCC1CCCO1 (configuration not stated) | 67 | -1% (inactive)
O=C(CN1CCCSc2ccccc21)N1CCN(S(=O)(=O)c2ccccc2)CC1 | 62 | 0% (inactive)
COc1ccc(OC)c(S(=O)(=O)n2c([N+](=O)[O-])cnc2C)c1 | 68 | 0.5% (inactive)
CCN(C(=O)CSc1ncnc2c1cnn2-c1ccccc1)C1CCS(=O)(=O)C1 (configuration not stated) | 39 | -0.3% (inactive)
O=C(CCc1ccccc1Cl)Nc1ccc(S(=O)(=O)Nc2nccs2)cc1 | 42 | 1.9% (inactive)
CCn1c(Cc2cccs2)nnc1SCC(=O)c1ccc(C)cc1 | 56 | 0.5% (inactive)
O=C1CN(C(=O)c2ccccc2F)C(c2ccc(F)cc2)c2cc(F)ccc2N1 (configuration not stated) | 89 | 0% (inactive)
CCCCCCCCCCOC(=O)Cn1c(COc2ccc(C)cc2)[n+](C)c2ccccc21 | 48 | 28.5% (inactive)

SMILES | cell count [1] [cells] | activation [2]
COc1ccc([C@H]2CC(=O)C=C(c3ccc(C)cc3)C2)cc1 | 62 | 3.1% (inactive)
O=C(CS(=O)(=O)c1ccc(C(F)(F)F)cn1)NNC(=O)c1ccccc1 | 55 | -1% (inactive)
CCN(CCNC(=O)C1=C(C)C(=O)OC12CCC(C)CC2)c1ccccc1 (configuration not stated) | 64 | 3.9% (inactive)
O=C(/C=C/c1ccc(Cl)cc1Cl)c1cccnc1 | 71 | 29.2% (inactive)
CCOc1ccc(NC(=O)N2CC=C(n3c(=O)[nH]c4ccccc43)CC2)cc1 | 42 | 0.4% (inactive)
O=C(OCC(=O)N1CCCC1=O)c1cc(S(=O)(=O)N2CCOCC2)ccc1Cl | 45 | -0.7% (inactive)
Cc1ccccc1C(=O)Nc1cccc(-c2nnc(SCC(=O)O)n2C)c1 | 57 | 1.7% (inactive)
CCCCC[C@@H]1C=C(C(=O)O)[C@H](c2ccc(C#N)cc2)N1S(=O)(=O)c1ccc(C)cc1 | 52 | 7.1% (inactive)
Cc1ccc(C(C)NC(=O)Cn2nc(C)c([N+](=O)[O-])c2C)cc1 (configuration not stated) | 54 | 3.1% (inactive)
CCOc1ccc(C(C)C)cc1S(=O)(=O)n1nc(C)cc1C | 43 | 0.1% (inactive)
O=S(=O)(c1ccccc1)N1CN(Cc2ccc(F)cc2)c2nc3ccccc3nc21 | 40 | 0.8% (inactive)
Cc1ccc(N(C(=O)c2sc(C)nc2C)C(C(=O)NC(C)(C)C)c2ccncc2)cc1 (configuration not stated) | 32 | -0.4% (inactive)
O=C(OCC(O)C(O)COC(=O)c1ccccc1)c1ccccc1 (configuration not stated) | 68 | 0% (inactive)
Fc1ccccc1CNC(=S)Nc1ccc(Cl)cc1 | 48 | 2.3% (inactive)
Cc1ccc(NC(=O)[C@H](Cc2ccccc2)NC(=O)C2CCNCC2)cc1 | 66 | -0.1% (inactive)
Cc1cc(/C=C2/SC(=O)N(CC(=O)OC(C)C)C2=O)c(C)n1C | 60 | 0.9% (inactive)
COc1cccc(OCc2nnc3n2N=C(c2ccccc2)C(CC(=O)O)S3)c1 (configuration not stated) | 51 | 0.6% (inactive)
CCCC(C(=O)NC1CCCC1)N(C(=O)Cn1nnc(-c2ccc(C)o2)n1)c1cccc(O)c1 (configuration not stated) | 48 | 0.6% (inactive)
CCOc1ccc(CN2CCN(Cc3c[nH]c4ccccc34)CC2)cc1 | 62 | 0.2% (inactive)
COc1ccccc1NC(=O)C1CCN(C(=O)c2ccc(C(C)(C)C)cc2)CC1 | 46 | -0.5% (inactive)
O=C1N(Cc2ccc3c(c2)OCO3)c2ccccc2C1(O)c1c[nH]c2ccccc12 (configuration not stated) | 56 | 5.6% (inactive)

SMILES | cell count [1] [cells] | activation [2]
COc1ccc(C2CC(=O)C=C(NCC3CCCO3)C2)cc1 (configuration not stated) | 92 | -3.9% (inactive)
Cc1cc(S(=O)(=O)NCc2ccccn2)c(Cl)cc1Cl | 75 | 0.3% (inactive)
CCCCCCCCCCCCN1C(=O)CSC1c1cccnc1 (configuration not stated) | 45 | 11.6% (inactive)
Nc1c(C(=O)Nc2ccc3c(c2)OCCO3)nnn1Cc1ccccc1 | 53 | 0.3% (inactive)
O=C(/C=C/c1ccc(Cl)c([N+](=O)[O-])c1)c1cccnc1 | 51 | 50% (active)
CC(C)(C)c1nnc(N/N=C/c2ccc(O)cc2)n(N)c1=O | 60 | 1.1% (inactive)
O=[N+]([O-])/C=C/c1ccc2c(ccn2Cc2ccccc2)c1 | 87 | 87.3% (active)
CCOC(=O)CSC1=C(C#N)C(c2ccco2)C(C(=O)OCc2ccccc2)=C(C)N1 (configuration not stated) | 51 | 41.1% (active)
O=C(CCNS(=O)(=O)c1cccs1)N1CCN(c2ccc(F)cc2)CC1 | 42 | -0.5% (inactive)
O=C(Nc1ccc(F)c([N+](=O)[O-])c1)C1CCCO1 (configuration not stated) | 58 | -0.8% (inactive)
Cc1cc(C)c(NC(=O)C[N+](C)(C)CC(O)COc2cccc3ccccc23)c(C)c1 (configuration not stated) | 43 | -1.1% (inactive)
CCC(C)Sc1nc2c(c(=O)[nH]c(=O)n2C)n1CC(O)COc1cccc2ccccc12 (configuration not stated) | 51 | 4.1% (inactive)
Cc1nn(CC(=O)Nc2ccc(C#N)cc2)c(C)c1[N+](=O)[O-] | 65 | 0.3% (inactive)
CC(C)c1ccccc1OCC(O)CN(CC(O)COc1cccc2ccccc12)C(C)C (configuration not stated) | 48 | 46.1% (active)
O=C(Oc1ccccc1C(=S)N1CCCCC1)c1cc([N+](=O)[O-])cc([N+](=O)[O-])c1 | 41 | 0.8% (inactive)
CC(C)CC1(C(=O)NCc2ccccn2)C=CCN1C(=O)c1ccccc1 (configuration not stated) | 56 | -0.1% (inactive)
Cc1ccc2nc3c(cc(C(=O)NCCc4ccccc4)c(=N)n3CC3CCCO3)c(=O)n2c1 (configuration not stated) | 47 | 0.1% (inactive)
CC1=C(C(=O)Nc2ccccc2)C(c2cccs2)C(C#N)=C(SCC#N)N1 (configuration not stated) | 63 | 0.8% (inactive)
CCOC(=O)c1cnc2c(c(C)nn2CC)c1Cl | 47 | 2.2% (inactive)
CCCCCCCCCCOC(=O)Cn1c(COc2cccc(OC)c2)[n+](C)c2ccccc21 | 71 | 69.3% (active)
CC1=C(C(=O)OCc2ccccc2)C(c2ccco2)n2ncnc2N1 (configuration not stated) | 52 | -3.8% (inactive)

SMILES | cell count [1] [cells] | activation [2]
CCOc1ccc(N(CC(=O)Nc2ccccc2F)S(=O)(=O)c2c(C)[nH]c(=O)[nH]c2=O)cc1 | 61 | -0.8% (inactive)
COc1ccccc1C(=O)Nn1cnnc1 | 66 | -0.3% (inactive)
O=C(COC(=O)C1CC2C=CC1C2)Nc1ccccc1 (configuration not stated) | 55 | -0.8% (inactive)
COc1ccc(C(C[N+](=O)[O-])n2nc(C)cc2C)cc1 (configuration not stated) | 64 | 47.9% (active)
CCN(CC)S(=O)(=O)c1ccc(Cl)c(C(=O)NC(C)C(c2cccs2)N2CCCC2)c1 (configuration not stated) | 57 | 0.4% (inactive)
CN(C)S(=O)(=O)N1CCN(c2ccc([N+](=O)[O-])cc2)CC1 | 47 | 0% (inactive)
CC(C)Cn1c(CCC(=O)O)ccc1-c1cccs1 | 50 | -0.5% (inactive)
CC(OC(=O)CN1C(=O)COc2ccccc21)C(=O)NCc1ccc(F)cc1 (configuration not stated) | 51 | 0.8% (inactive)
O=C1C2N=NN(CC(=O)N3N=C(c4cccc5ccccc45)CC3c3ccccc3)C2C(=O)N1c1ccccc1 (configuration not stated) | 87 | 2.9% (inactive)
COc1ccc(OC)c(NC(=O)c2cnn(-c3ccccc3Cl)c2NC(=O)c2ccco2)c1 | 62 | 4.9% (inactive)
COc1ccc(N2CCN(S(=O)(=O)c3ccc4c(c3)N(C(C)=O)CCO4)CC2)cc1 | 59 | 1.4% (inactive)
CCOCCCNC(=S)Nc1ccc2nc(N3CCN(CC)CC3)cc(C)c2c1 | 73 | -2% (inactive)
COc1ccc(C(C(=O)NC2CCCCC2)N(C(=O)CCl)c2ccccc2Cl)cc1 (configuration not stated) | 35 | 7.8% (inactive)
CCCCCCCC(=O)NC(Nc1ccccc1OC)C(Cl)(Cl)Cl (configuration not stated) | 50 | 2.7% (inactive)
COCc1cc(=O)[nH]c(-c2ccc(C(F)(F)F)cc2)n1 | 62 | -0.3% (inactive)
O=C(Nc1ccncc1)c1ccc(Cl)c([N+](=O)[O-])c1 | 85 | -0.2% (inactive)
Cc1ccc2c(c1)C(O)(CC(=O)c1cccc(-n3cccc3)c1)C(=O)N2 (configuration not stated) | 57 | 1.6% (inactive)
CC(C)(CNC(=O)Cc1ccc(Cl)cc1Cl)N1CCOCC1 | 59 | -2.3% (inactive)

From PubChem BioAssay AID493036 (Sanford-Burnham Center for Chemical Genomics, 2011)
